# Test results as given in PubChem BioAssay (NCATS).
# Inconclusive results are not listed. Entries that show only a call come without a potency. Active and inactive are the calls of the source. Calls come from the whole dose curve; as a rule, active = well fitted cell-killing curve with a large enough effect; inconclusive = small, poorly fitted or top-dose-only effect, or effect the other way; inactive = flat fitted curve, though single readings scatter.
# Assay: Cell Viability - LYMP2-003 (AID 965);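 note: cells exposed to compounds for 24 h before reading; nearly all actives have a fitted effect of over 50% in size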
# Settings: LYMP2-003 lymphoblastoid cell viability; series mostly up to 92.2 µM
# Excerpt: NIH Chemical Genomics Center [NCGC]
# NIH Molecular Libraries Screening Centers Network [MLSCN]
# National Institutes of Environmental Health Sciences [NIEHS]
# National Toxicology Program [NTP]
# We have developed a 1536-well cell-based assay for quantitative high throughput screening (qHTS) against a number of cell lines to determine in vitro cytotoxicity of small molecules. This particular assay uses a human lymphoblastoid cell line (LYMP2-003) purchased from Coriell Institute for Medical Research.
# NCGC Assay Protocol Summary:
# The CellTiter-Glo luminescent cell viability assay (Promega) is a homogeneous method to measure the number of viable cells in culture. The end point readout of this assay is based on quantitation of intracellular ATP, an indicator of metabolic activity, using the luciferase reaction. Luciferase catalyzes the oxidation of beetle Luciferin to oxyluciferin and light in the presence of ATP. The luminescent signal is proportional to amount of ATP present.
# Using the CellTiter-Glo luminescent cell viability assay, the amount of cellular ATP was measured in the lymphoblastoid cell line with complete culture medium following compound treatment for 24 hours. The assay was performed in opaque white Kalypsys 1536-well plates. In the screen, tetraoctylammonium bromide was used as positive control. Library compounds were measured for their ability to cause acute toxicity in the cell line, as reflected by a decrease in intracellular ATP levels, in a concentration-dependent manner. […] AC50 values were determined from concentration-response data modeled with the standard Hill equation.
# qHTS protocol for CellTiter Glo lymphoblastoid cellular assay
# [Step] [Parameter] [Value] [Description]
# 1. Reagent; 5 uL; 2500 lymphoblastoid cells/well
# 2. Time; 5 hr; 37 C incubation
# 4. Controls; 23 nL; Tetraoctylammonium bromide 6.4pM to 92 uM
# 5. Time; 24 hr; 37 C incubation
# 6. Reagent; 5 uL; CellTiter Glo reagent
# 7. Time; 30 min; Room Temperature
# 8. Detection; Luminescence; Viewlux plate reader
# Keywords: cell viability, cytotoxicity, lymphoblastoid cell line, luminescence, NTPHTS, NTPHTS_NCGC, NIEHS, DSSTox, MLSMR, MLSCN, NIH Roadmap, qHTS, NCGC
# Potency is the fitted concentration of half-maximal effect.
row,Compound,Potency
1,ClC1=C(Cl)C2(Cl)C3C(Cl)C=CC3C1(Cl)C2(Cl)Cl (stereo not given),39.8 µM (active)
2,CC(Cl)Cl,inactive
3,CCN(CC)c1ccccc1,inactive
4,Oc1ccc(Cl)cc1Cl,inactive
5,CCSC(=O)Cl,inactive
6,Cc1cccc(C#N)c1,inactive
7,OCC1CO1 (stereo not given),inactive
8,CCCCCCCCCc1ccc(O)cc1,inactive
9,COP(=S)(OC)Oc1ccc([N+](=O)[O-])cc1,inactive
10,C1CCC2CCCCC2C1 (stereo not given),inactive
11,CCOP(=S)(OCC)Oc1ccc([N+](=O)[O-])cc1,inactive
12,ClCBr,inactive
13,O=C(O)COc1ccc(Cl)cc1Cl,inactive
14,O=C1C(Cl)=C(Cl)C(=O)C(Cl)=C1Cl,20 µM (active)
15,COc1ccc(N)cc1,inactive
16,COc1ccc(C=O)cc1OC,inactive
17,O=NN(CCO)CCO,inactive
18,CC(C)(C)OO,inactive
19,O=C(Cl)/C=C/C(=O)Cl,inactive
20,COC1=CC(=O)OC(CCc2ccccc2)C1 (stereo not given),inactive

row,Compound,Potency
1,CC(C)(c1ccccc1)c1ccc(O)cc1,inactive
2,Cc1ccc2ccccc2c1,inactive
3,ClC(Cl)=C(Cl)C(Cl)=C(Cl)Cl,inactive
4,C=C(C)C(=O)OCC1CO1 (stereo not given),inactive
5,C=C(Cl)Cl,inactive
6,C=CCc1ccc2c(c1)OCO2,inactive
7,c1ccc(OP(Oc2ccccc2)Oc2ccccc2)cc1,inactive
8,O=[N+]([O-])c1ccc(Cl)c(Cl)c1,inactive
9,c1ccc(N=Nc2ccccc2)cc1,inactive
10,Cc1ccc([N+](=O)[O-])cc1C,inactive
11,C=CCOC(=O)c1ccccc1N,inactive
12,CCCCCCCC(=O)Cl,inactive
13,CCCC(=O)Cl,inactive
14,COC1=CC(=O)O[C@@H](/C=C/c2ccc3c(c2)OCO3)C1,inactive
15,CCOCN(C(=O)CCl)c1c(C)cccc1CC,50.1 µM (active)
16,C=CC(N)=O,inactive
17,ClC1=C(Cl)C2(Cl)C3C4C=CC(C4)C3C1(Cl)C2(Cl)Cl (stereo not given),31.6 µM (active)
18,CCCCOC(=O)c1ccccc1C(=O)OCCCC,inactive
19,C=CCOC(C)=O,inactive
20,BrCCBr,inactive
